Screens deposited in PubChem by several laboratories.
ADAM17 inh: ADAM17 inhibition, QFRET primary screen; recombinant ADAM17, EDANS/DABCYL FRET peptide cleavage; 0.83% of 370,000 active; inhibition, % at 6.95 µM;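 active = inhibition above the mean of compounds lying between control limits plus 3 SD, set per campaign, cut at about 8.5% in these data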
NPR1 activator: GC-A (human) enzyme activation; P16066; HEK293 GC-A cells, cGMP TR-FRET, EC30 ANP; 0% at EC30 ANP, 100% saturating ANP; activation, % at 10 µM; 0.14% of 370,000 active; in the data active = activation above about 40%
GC-B act: GC-B (human) receptor activation; HEK293-GC-B cells, CNP EC30, cGMP TR-FRET; 0% at EC30 CNP, 100% saturating CNP; activation, % at 10 µM; 0.11% of 370,000 active;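 active = activation at 10 µM reaching about 35% in either raw or pattern-adjusted values, limit read from the data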
Target sequence (P20594 whole entry, looked up): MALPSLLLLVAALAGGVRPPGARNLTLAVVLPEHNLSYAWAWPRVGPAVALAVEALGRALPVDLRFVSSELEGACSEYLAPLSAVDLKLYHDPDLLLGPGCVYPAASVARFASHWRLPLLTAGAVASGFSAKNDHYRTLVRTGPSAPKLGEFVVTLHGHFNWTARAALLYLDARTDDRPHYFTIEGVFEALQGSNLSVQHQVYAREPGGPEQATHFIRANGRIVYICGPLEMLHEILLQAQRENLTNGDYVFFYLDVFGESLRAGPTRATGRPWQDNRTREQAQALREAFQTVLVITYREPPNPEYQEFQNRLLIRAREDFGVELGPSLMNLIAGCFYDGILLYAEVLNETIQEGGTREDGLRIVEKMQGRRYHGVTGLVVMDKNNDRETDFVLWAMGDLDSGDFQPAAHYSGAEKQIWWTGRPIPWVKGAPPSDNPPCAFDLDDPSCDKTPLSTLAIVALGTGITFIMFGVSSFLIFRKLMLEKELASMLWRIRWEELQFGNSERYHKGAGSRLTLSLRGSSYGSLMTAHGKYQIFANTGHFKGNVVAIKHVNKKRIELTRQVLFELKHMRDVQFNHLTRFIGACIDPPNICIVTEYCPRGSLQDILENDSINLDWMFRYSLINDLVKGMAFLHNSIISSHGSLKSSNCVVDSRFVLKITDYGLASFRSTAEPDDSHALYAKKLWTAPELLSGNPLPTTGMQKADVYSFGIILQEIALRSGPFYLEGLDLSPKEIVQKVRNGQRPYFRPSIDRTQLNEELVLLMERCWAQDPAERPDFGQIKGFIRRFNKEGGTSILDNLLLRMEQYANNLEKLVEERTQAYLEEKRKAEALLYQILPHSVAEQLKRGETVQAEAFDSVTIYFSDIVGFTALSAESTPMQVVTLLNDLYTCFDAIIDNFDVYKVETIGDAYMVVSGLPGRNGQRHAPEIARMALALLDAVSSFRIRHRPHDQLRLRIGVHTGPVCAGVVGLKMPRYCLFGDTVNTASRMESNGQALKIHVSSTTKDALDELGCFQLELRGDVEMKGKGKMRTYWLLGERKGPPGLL
ADAM10 inh: inhibits human ADAM10. inhibition, % at 7 µM. 0.62% of 370,000 active. recombinant ADAM10, EDANS/DABCYL FRET peptide cleavage, 3 h;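 active = inhibition above a per-campaign cutoff equal to the mean of compounds falling between control-based bounds plus 3 SD, cut at about 20% in these data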
FAS-TE inh: inhibitors of human fatty acid synthase thioesterase domain; recombinant FAS-TE, OMFH fluorogenic substrate, fluorescence endpoint; inhibition, % at 15 µM; P49327; 0.67% of 360,000 active;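 active = compounds whose normalised, plate-corrected inhibition of enzyme fluorescence in the single-dose primary screen is 50% or more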
FAS-TE inh conf: confirmation of human fatty acid synthase thioesterase inhibitors; 45% of 2,300 active; shares compounds with FAS-TE inh; inhibition, % at 15 µM; AID 624325; recombinant FAS-TE, OMFH fluorogenic substrate, fluorescence;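 active = compounds inhibiting the enzyme by at least 50% at 15 µM in any one of the replicates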
A number is an active result. Compounds with a hit are over-represented: about 2% of the library has one in this group of screens.

Screening Cc1cc2c(c(=O)n1Cc1cccnc1)C(c1cccs1)C(C#N)=C(N)O2 (centres undefined) returned ADAM17 inh inactive, NPR1 activator inactive, GC-B act inactive, ADAM10 inh inactive and FAS-TE inh inactive.
For COc1ccccc1N(C(=O)c1cncc(Br)c1)c1nc(-c2ccc(C)cc2)cs1 the results were ADAM17 inh inactive, NPR1 activator inactive, GC-B act inactive, ADAM10 inh inactive, FAS-TE inh 56 and FAS-TE inh conf inactive.
For O=c1oc2ccccc2c2oc3cc(O)c(O)cc3c12 the results were ADAM17 inh inactive, NPR1 activator inactive, GC-B act inactive, ADAM10 inh inactive and FAS-TE inh inactive.
Screening O=[N+]([O-])c1cc(-c2csc(NCCc3nc4cc(Cl)c(Cl)cc4n3CCCO)n2)ccc1Cl returned ADAM17 inh inactive, NPR1 activator inactive, GC-B act inactive, ADAM10 inh inactive, FAS-TE inh 75 and FAS-TE inh conf 72.
For O=C(NCc1cn(-c2ccccc2)nc1-c1ccccc1)c1cccc([N+](=O)[O-])c1 the results were ADAM17 inh inactive, NPR1 activator inactive, GC-B act inactive, ADAM10 inh inactive, FAS-TE inh 51 and FAS-TE inh conf inactive.
C#CCN(C[C@H]1[C@H](OC(=O)Nc2cccs2)[C@H](OC(=O)Nc2cccs2)C[C@H]2C(=O)N(c3ccccc3)C(=O)[C@@H]12)S(=O)(=O)c1ccc(C)cc1 was read as ADAM17 inh inactive, NPR1 activator inactive, GC-B act inactive, ADAM10 inh inactive, FAS-TE inh 54 and FAS-TE inh conf inactive.
For CSc1nc2ccccc2n1Cc1cccc([N+](=O)[O-])c1 the results were ADAM17 inh inactive, NPR1 activator inactive, GC-B act inactive, ADAM10 inh inactive, FAS-TE inh 58.6 and FAS-TE inh conf inactive.
For Cc1cccc(C)c1NC(=O)CNCC(=O)Nc1c(C)cccc1C the results were ADAM17 inh inactive, NPR1 activator inactive, GC-B act inactive, ADAM10 inh inactive and FAS-TE inh inactive.
`C[C@H]1CN(C(=O)OC(C)(C)C)CCN1c1ccc(N2CCS(=O)(=O)CC2)c(C#N)c1` gave ADAM17 inh inactive, NPR1 activator inactive, GC-B act inactive and ADAM10 inh inactive.
For CCCC(C)C1c2c(c(C)c(C)oc2=O)Oc2c(C)c(C)oc(=O)c21 (centres undefined) the results were ADAM17 inh inactive, NPR1 activator inactive, GC-B act inactive, ADAM10 inh inactive, FAS-TE inh 59 and FAS-TE inh conf 56.
Screening Cc1nc2ccc([N+](=O)[O-])cc2c(=O)n1Cc1ccc(F)cc1 returned ADAM17 inh inactive, NPR1 activator inactive, GC-B act inactive, ADAM10 inh inactive, FAS-TE inh 71 and FAS-TE inh conf 75.
COc1cc(C2CC(=O)Nc3cc(C)c(C)cc32)cc(OC)c1OC (centres undefined) was read as ADAM17 inh inactive, NPR1 activator inactive, GC-B act inactive, ADAM10 inh inactive and FAS-TE inh inactive.
For Cc1nn(-c2ccccc2)c(C)c1NC(=O)COC(=O)c1cc([N+](=O)[O-])ccc1NCCO the results were ADAM17 inh inactive, NPR1 activator inactive, GC-B act inactive, ADAM10 inh inactive and FAS-TE inh inactive.
`Cn1c(=O)n(C)c2cc([N+](=O)[O-])c(N3CCN(S(=O)(=O)c4ccc(C(C)(C)C)cc4)CC3)cc21` gave ADAM17 inh inactive, NPR1 activator inactive, GC-B act inactive, ADAM10 inh inactive, FAS-TE inh 73 and FAS-TE inh conf inactive.
`Cc1ccc(S(=O)(=O)N(C)C)cc1NC(=S)NC(C)CCCC(C)C` (centres undefined) gave ADAM17 inh inactive, NPR1 activator inactive, GC-B act inactive, ADAM10 inh inactive, FAS-TE inh 58 and FAS-TE inh conf 53.
N#Cc1ccc(Sc2nc3ccccc3[nH]2)cc1C#N was read as ADAM17 inh inactive, NPR1 activator inactive, GC-B act inactive, ADAM10 inh inactive, FAS-TE inh 74.5 and FAS-TE inh conf 85.3.
For CCOC(=O)CS(=O)(=O)c1nc(-c2ccc(F)cc2)cc(C(F)(F)F)n1 the results were FAS-TE inh inactive.
For COC(=O)C1CN(Cc2cn(Cc3ccccc3)nn2)CCS(=O)(=O)N1Cc1ccccc1 (centres undefined) the results were ADAM17 inh inactive, NPR1 activator inactive, GC-B act inactive and ADAM10 inh inactive.
For O=S(=O)(c1ccc(-c2csc(Nc3ccc(Br)cc3)n2)cc1)N1CCCC1 the results were ADAM17 inh inactive, NPR1 activator inactive, GC-B act inactive, ADAM10 inh inactive and FAS-TE inh inactive.
`CN(CCO)c1ccc2c(c1)Oc1ccccc1CN(Cc1cn(Cc3ccccc3C(F)(F)F)nn1)S2(=O)=O` gave ADAM17 inh inactive, NPR1 activator inactive, GC-B act inactive and ADAM10 inh inactive.
Screening C[C@H](O)[C@@H]1CN2CCc3c([nH]c4cccc(-c5ccccc5)c34)[C@@H]2C[C@@H]1N(C)C(=O)c1ccco1 returned ADAM17 inh inactive, NPR1 activator inactive, GC-B act inactive and ADAM10 inh inactive.
CCN(CC)S(=O)(=O)c1ccc(N2CCOCC2)c(NC(=O)c2ccc3ccccc3c2)c1 was read as ADAM17 inh inactive, NPR1 activator inactive, GC-B act inactive, ADAM10 inh inactive, FAS-TE inh 52 and FAS-TE inh conf inactive.
COc1ccc2c(c1)OC[C@H]1[C@H]2N2C(=O)c3cc(Cl)ccc3NC(=O)[C@@]2(C)[C@H]1c1ccccc1 was read as FAS-TE inh 67 and FAS-TE inh conf inactive.
Screening Cc1ccc(-c2cc(C(F)F)n3ncc(C(=O)N4CCc5ccccc54)c3n2)cc1 returned ADAM17 inh inactive, NPR1 activator inactive, GC-B act inactive, ADAM10 inh inactive, FAS-TE inh 52 and FAS-TE inh conf inactive.
For COc1ccc(S(=O)(=O)N2CCOC2CNC(=O)C(=O)NCCc2ccccc2)cc1 (centres undefined) the results were ADAM17 inh inactive, NPR1 activator inactive, GC-B act inactive, ADAM10 inh inactive and FAS-TE inh inactive.
`Cc1ccc([N+](=O)[O-])cc1S(=O)(=O)N(C(=O)c1ccncc1)c1ccc2oc3c(c2c1)CCCC3` gave ADAM17 inh inactive, NPR1 activator inactive, GC-B act inactive, ADAM10 inh inactive, FAS-TE inh 72 and FAS-TE inh conf inactive.
